Assay results taken from PubChem BioAssay (NCATS).
Inconclusive results are not listed. A number with no mark means an inactive call. Active and inactive are the calls of the source. Calls come from the whole dose curve; as a rule, active = well fitted inhibition curve with a large enough effect; inconclusive = small, poorly fitted or top-dose-only effect; inactive = no such curve, though single readings can be large or run the other way.
Potency is the fitted concentration of half-maximal effect.

What follows are compounds tested against Retinaldehyde dehydrogenase 3 (Homo sapiens) (UniProt P47895) (assay: qHTS for Inhibitors of the Aldehyde Dehydrogenase Family (ALDH1A3) Primary screen (AID 2061315;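 for activity change, negative = inhibition: plate controls were DMSO vehicle for no effect and reference inhibitor for full effect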)). Details: ALDH inhibition qHTS; series mostly up to 56 µM; activity change, negative = inhibition: at the top concentration.
In the case of CCOc1ccc(Nc2nc(-c3c(C)nc4ccccn34)cs2)cc1, the “activity change, negative = inhibition” value is reported as 10.3%.
S=C(c1ccc(-c2ccc(Cl)c(Cl)c2)o1)N1CCCCC1 was tested, and the “activity change, negative = inhibition” value was 18.9%.
In the case of O=C(OCC1=C[C@@H](O)[C@@H]2C=CO[C@@H](O[C@@H]3O[C@H](CO)[C@@H](O)[C@H](O)[C@H]3O)[C@H]12)c1ccc(O)cc1, the “activity change, negative = inhibition” value is reported as -14.5% [at 28 µM].
With NCCCCN(Cc1nc2ccccc2[nH]1)[C@H]1CCCc2cccnc21 the “activity change, negative = inhibition” value was 6.06% [at 28 µM].
For COc1cc(/C=C/c2cc(O)cc(O[C@@H]3O[C@H](CO)[C@@H](O)[C@H](O)[C@H]3O)c2)ccc1O, the Potency was 6.31 µM (active).
In the case of CC1(C)[C@H](C(=O)O)N2C(=O)C[C@H]2S1(=O)=O, the “activity change, negative = inhibition” value is reported as -10.8%.
With CC1(COc2ccc3c(c2)ncn3-c2ccc3cccc(N4CCC(N)CC4)c3n2)COC1 the “activity change, negative = inhibition” value was -0.344%.
CC(C)c1c(-c2cnn(C(C)(C)C)c2)nc2c(C#N)c[nH]n2c1=O was tested, and the “activity change, negative = inhibition” value was 0.558%.
COc1cc2nc(N3CCCC3)nc(NCCCCCN3CCCC3)c2cc1OC was tested, and the “activity change, negative = inhibition” value was -9.12%.
CC1CCC23COC(=O)C2=CC(O)CC3C1(C)CCC1=CC(O)OC1=O (stereo not given) was tested, and the “activity change, negative = inhibition” value was -6.17%.

These compounds were tested against Aldehyde dehydrogenase 1A1 (Homo sapiens) (UniProt P00352) (assay: qHTS for Inhibitors of the Aldehyde Dehydrogenase Family (ALDH1A1) Confirmatory screens (AID 2061316; note: nearly all actives have a fitted effect of over 65% in size; for activity change, negative = inhibition: % is set by controls: 0 for no effect and ±100 for the full control effect)). Details: ALDH inhibition qHTS; series mostly up to 47.3 µM; activity change, negative = inhibition: at the top concentration.
With CC(=O)N(O)CCCCCN1C(=O)CCC1=O the “outcome” value was “inactive”.
In the case of O=C1C(c2c(O)[nH]c3ccccc23)=Nc2ccccc21, the “activity change, negative = inhibition” value is reported as -10.7%.
In the case of CNC(=O)c1cc(Oc2ccc(NC(=O)c3cccc(C(F)(F)F)c3)cc2)ccn1, the “activity change, negative = inhibition” value is reported as 0.434%.
With CC(C(=O)O)c1ccc2c(c1)CC(=O)c1ccccc1S2 (stereo not given) the “activity change, negative = inhibition” value was -8.56%.
For COc1cc(/C=C/C(=O)O[C@H]2[C@H](OC(=O)/C=C/c3cc(OC)c(O)c(OC)c3)O[C@H](CO[C@@H]3O[C@H](CO)[C@@H](O)[C@H](O)[C@H]3O)[C@@H](O)[C@@H]2O)ccc1O, the “activity change, negative = inhibition” value was -16.7% [at 16 µM].
With CN1CCN(C2=Nc3ccccc3Nc3ccc(O)cc32)CC1 the “activity change, negative = inhibition” value was -18.2%.
In the case of CNC(=O)Nc1ccc(OC)c(NC(=O)NC(=O)c2cc(F)c(F)cc2Cl)c1, the “activity change, negative = inhibition” value is reported as -15.1%.
In the case of C/C(=N\N=C(N)N)c1cc(NC(=O)CCCCCCCCC(=O)Nc2cc(/C(C)=N/N=C(N)N)cc(/C(C)=N/N=C(N)N)c2)cc(/C(C)=N/N=C(N)N)c1, the “outcome” value is reported as “inactive”.
In the case of CCOc1ccc2ccccc2c1C(=O)N[C@@H]1C(=O)N2[C@@H]1SC(C)(C)[C@@H]2C(=O)O, the “activity change, negative = inhibition” value is reported as -19.8%.
CC(=O)OCC(=O)[C@@]1(O)[C@H](C)C[C@H]2[C@@H]3C=C(C)C4=Cc5c(cnn5-c5ccccc5)C[C@]4(C)[C@@H]3[C@@H](O)C[C@@]21C was tested, and the “activity change, negative = inhibition” value was -6.35%.
With COc1cc(NC(=O)c2ccccn2)ccc1Cl the “activity change, negative = inhibition” value was -19.3%.
For OC[C@@]1(O)CO[C@@H](OC[C@H]2O[C@@H](Oc3ccccc3)[C@H](O)[C@@H](O)[C@@H]2O)[C@@H]1O, the “activity change, negative = inhibition” value was -12.1% [at 25.5 µM].
In the case of Cc1nc2c(C#N)c[nH]n2c(=O)c1C(C)C, the “activity change, negative = inhibition” value is reported as -15.4%.
CCOc1ccc(Cc2nc(-c3c(C)nc4ccccn34)cs2)cc1 was tested, and the Potency was 6.34 µM (active).
With CCC[C@H](N[C@@H](C)C(=O)N1[C@H](C(=O)O)C[C@@H]2CCCC[C@@H]21)C(=O)O the “activity change, negative = inhibition” value was 3.86%.
In the case of CC(C)(Cc1ccccc1)NCC(O)c1ccc(O)c(NS(C)(=O)=O)c1 (stereo not given), the “activity change, negative = inhibition” value is reported as -14.5%.
S=C(c1ccc(-c2ccc(Cl)c(Cl)c2)o1)N1CCCCC1 was tested, and the Potency was 5.04 µM (active).
In the case of O=C(CCCCCCNC(=O)c1cnc(N(c2ccccc2)c2ccccc2)nc1)NO, the “activity change, negative = inhibition” value is reported as -66.3%.
In the case of CSC(=O)OCC1=C[C@@H]2OC(=O)C3=CO[C@@H](O[C@@H]4O[C@H](CO)[C@@H](O)[C@H](O)[C@H]4O)[C@H]1[C@@H]32, the “activity change, negative = inhibition” value is reported as -8.91% [at 25.5 µM].
For NCCCCN(Cc1nc2ccccc2[nH]1)[C@H]1CCCc2cccnc21, the “activity change, negative = inhibition” value was -11.9% [at 25.5 µM].
For COc1cc(/C=C/c2cc(O)cc(O[C@@H]3O[C@H](CO)[C@@H](O)[C@H](O)[C@H]3O)c2)ccc1O, the “activity change, negative = inhibition” value was -1.14% [at 25.5 µM].
CC1(C)[C@H](C(=O)O)N2C(=O)C[C@H]2S1(=O)=O was tested, and the “outcome” value was “inactive; activator”.
In the case of CC1(COc2ccc3c(c2)ncn3-c2ccc3cccc(N4CCC(N)CC4)c3n2)COC1, the “activity change, negative = inhibition” value is reported as -24.3%.
With CC(C)c1c(-c2cnn(C(C)(C)C)c2)nc2c(C#N)c[nH]n2c1=O the “activity change, negative = inhibition” value was 2.79%.
For COc1ccc(NC(=O)N2CCc3c2ccc2ccccc32)cc1N1CCN(C)CC1, the “outcome” value was “inactive”.
